Measured values as given in PubChem BioAssay (NCI).
This is part of a sample that, as a whole, favours compounds with a hit. Of some 79,000 tested, about 15% had one in any assay. The source made the active and inactive calls. Cut-off read from the data, not from the text of the source: active = growth inhibition above about 70%; inactive = the rest.

Assays:
[1] = NCI Yeast Anticancer Drug Screen. Data for the rad52 strain (AID 147);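 note: 0% = growth of vehicle-treated control cultures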; settings: S. cerevisiae rad52 mutant growth inhibition, hits give high values
In short: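 Compounds are applied to a genetically defined yeast strain lacking normal DNA damage repair, and inhibition of growth is expressed relative to cultures given vehicle only.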

[2] = NCI Yeast Anticancer Drug Screen. Data for the wt1 strain (AID 149);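 note: 0% = growth of vehicle-treated wt1 cultures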; settings: S. cerevisiae wt1 strain (SPY 50644) growth inhibition, hits give high values
In short: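 Readout: yeast growth inhibition, normalised to vehicle controls, in the wt1 strain exposed to test compounds.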

[3] = NCI Yeast Anticancer Drug Screen. Data for the rad50EPP+ strain (AID 151);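 note: 0% = growth of vehicle-treated control cultures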; settings: S. cerevisiae rad50 mutant strain, hits give high values
In short: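 Compounds were applied to the rad50EPP+ yeast strain, which bears a defined DNA repair alteration, and growth inhibition was determined relative to vehicle-treated cultures.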

[4] = NCI Yeast Anticancer Drug Screen. Data for the mgt1 strain (AID 153); settings: S. cerevisiae mgt1 mutant growth inhibition, hits give high values
In short: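 Strain: mgt1 yeast, one of a set carrying defined DNA damage repair or cell cycle control alterations. Compound-treated growth compared with vehicle.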

[5] = NCI Yeast Anticancer Drug Screen. Data for the rad50 strain (AID 155);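 note: 0% = growth of vehicle-only cultures of the same strain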; settings: S. cerevisiae rad50 strain growth inhibition, hits give high values
In short: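 Compounds were tested on a yeast strain with an engineered DNA damage repair alteration; the reported value is growth inhibition normalised to vehicle treatment.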

[6] = NCI Yeast Anticancer Drug Screen. Data for the mec2-1 strain (AID 157); settings: S. cerevisiae mec2-1 strain, hits give high values
In short: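 Strain: mec2-1 (DNA repair/cell cycle alteration). Compound exposure, then growth measured; inhibition expressed relative to vehicle.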

[7] = NCI Yeast Anticancer Drug Screen. Data for the rad14 strain (AID 159);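 note: 0% = growth of vehicle-treated control cultures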; settings: S. cerevisiae rad14 strain growth inhibition, hits give high values
In short: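 Compound-treated yeast with a defined DNA-repair lesion; growth inhibition normalised to vehicle-treated cultures.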

[8] = NCI Yeast Anticancer Drug Screen. Data for the sgs1 mgt1 strain (AID 161);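 note: 0% = growth of cultures given vehicle only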; settings: S. cerevisiae sgs1 mgt1 strain, hits give high values
In short: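 Inhibition of yeast growth, normalised to vehicle-treated controls, is reported for a strain bearing genetic alterations in DNA damage repair.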

[9] = NCI Yeast Anticancer Drug Screen. Data for the CLN2oe strain (AID 163);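 note: 0% = growth of vehicle-only control cultures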; settings: S. cerevisiae CLN2oe strain, hits give high values
In short: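 Growth of a genetically modified yeast strain is measured after compound exposure and compared with cultures given vehicle alone.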

[10] = NCI Yeast Anticancer Drug Screen. Data for the cln2 rad14 strain (AID 165);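 note: 0% = growth equal to vehicle treated cultures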; settings: S. cerevisiae cln2 rad14 strain, hits give high values
In short: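 Compounds are applied to the cln2 rad14 yeast strain, and growth is then compared with that of vehicle-treated cultures to give inhibition.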

[11] = NCI Yeast Anticancer Drug Screen. Data for the bub3 strain (AID 167); settings: S. cerevisiae bub3 mutant strain, hits give high values
In short: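 Growth of a checkpoint-deficient yeast mutant is measured after compound exposure. Values represent inhibition relative to vehicle.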

[12] = NCI Yeast Anticancer Drug Screen. Data for the wt2 strain (AID 169);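 note: 0% = growth of vehicle-treated yeast cultures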; settings: S. cerevisiae wt2 strain growth inhibition, hits give high values
In short: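 This strain belongs to a panel of yeast strains with defined genetic alterations in DNA damage repair or cell cycle control. Compounds are applied, and growth inhibition is measured against vehicle-treated cultures.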

[13] = NCI Yeast Anticancer Drug Screen. Data for the mlh1 strain (AID 171);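 note: 0% = growth of vehicle-treated control cultures of the same strain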; settings: S. cerevisiae mlh1 strain growth inhibition, hits give high values
In short: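 Growth of the mutant yeast strain after compound exposure, expressed as inhibition relative to vehicle-only controls.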

[14] = NCI Yeast Anticancer Drug Screen. Data for the sgs1 strain (AID 173);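 note: 0% = growth of vehicle-only control cultures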; settings: S. cerevisiae sgs1 mutant, hits give high values
In short: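 Growth of a yeast strain bearing a defined genetic alteration is measured after compound treatment. Inhibition is expressed relative to vehicle-only controls.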

[15] = NCI Yeast Anticancer Drug Screen. Data for the mlh1 rad18 strain (AID 175); settings: S. cerevisiae mlh1 rad18 strain growth inhibition, hits give high values
In short: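 Read-out is yeast growth inhibition, calculated against vehicle-only controls. The compound was applied to a strain engineered with DNA damage repair alterations.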

[16] = NCI Yeast Anticancer Drug Screen. Data for the rad18 strain (AID 177); settings: S. cerevisiae rad18 mutant growth inhibition, hits give high values
In short: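 Growth of the mutant yeast strain after compound exposure, normalised to vehicle-only cultures.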

[17] = at 5.0 µM (retest, dose inferred, filed as 0.5)
[18] = at 50.0 µM (retest, dose inferred, filed as 5.0)

Measured: growth inhibition

Cc1cc[n+](C2=C(Nc3cccc(C(F)(F)F)c3)C(=O)c3ccccc3C2=O)cc1
inactive: [1]; at 1.2 µM 5% | [1]; at 3.7 µM 5% | [1]; at 11.0 µM 7% | [1]; at 33.0 µM 21% | [1]; at 100.0 µM 55% | [2]; at 1.2 µM 0% | [2]; at 3.7 µM 2% | [2]; at 11.0 µM 4% | [2]; at 33.0 µM 7% | [2]; at 100.0 µM 12% | [3]; at 1.2 µM 7% | [3]; at 3.7 µM 9% | [3]; at 11.0 µM 12% | [3]; at 33.0 µM 29% | [3]; at 100.0 µM 30% | [4]; at 1.2 µM -1% | [4]; at 3.7 µM 0% | [4]; at 11.0 µM 1% | [4]; at 33.0 µM 10% | [4]; at 100.0 µM 12% | [5]; at 1.2 µM 2% | [5]; at 3.7 µM 3% | [5]; [17] 10% | [5]; at 11.0 µM 8% | [5]; at 33.0 µM 34% | [5]; at 100.0 µM 59% | [6]; at 1.2 µM 1% | [6]; at 3.7 µM 4% | [6]; [17] 8% | [6]; at 11.0 µM -17% | [6]; at 33.0 µM -14% | [6]; [18] 36% | [6]; at 50.0 µM 68.2% | [6]; at 100.0 µM 10% | [7]; at 1.2 µM 0% | [7]; at 3.7 µM -8% | [7]; at 11.0 µM -5% | [7]; at 33.0 µM 0% | [7]; at 100.0 µM 14% | [8]; [17] 6% | [8]; [18] 39% | [8]; at 50.0 µM 62% | [9]; at 1.2 µM 3% | [9]; at 3.7 µM 4% | [9]; at 11.0 µM 6% | [9]; at 33.0 µM -3% | [9]; at 100.0 µM -4% | [10]; [17] 6% | [10]; [18] -4% | [10]; at 50.0 µM 46.4% | [11]; at 1.2 µM 4% | [11]; at 3.7 µM 5% | [11]; [17] 1% | [11]; at 11.0 µM 9% | [11]; at 33.0 µM 13% | [11]; [18] 49% | [11]; at 50.0 µM 46.8% | [11]; at 100.0 µM 44% | [12]; at 1.2 µM 1% | [12]; at 3.7 µM 1% | [12]; at 11.0 µM 3% | [12]; at 33.0 µM 8% | [12]; at 100.0 µM 12% | [13]; at 1.2 µM 3% | [13]; at 3.7 µM -2% | [13]; at 11.0 µM 1% | [13]; at 33.0 µM 1% | [13]; at 100.0 µM 10% | [14]; at 1.2 µM 0% | [14]; at 3.7 µM -1% | [14]; at 11.0 µM 0% | [14]; at 33.0 µM 3% | [14]; at 100.0 µM 16% | [15]; [17] 3% | [15]; [18] 3% | [15]; at 50.0 µM 61.9% | [16]; at 1.2 µM 2% | [16]; at 3.7 µM -1% | [16]; at 11.0 µM 3% | [16]; at 33.0 µM 2% | [16]; at 100.0 µM 5%
active: [5]; [18] 80% | [5]; at 50.0 µM 86.8%

CCS(=O)(=O)[O][Sn]([CH2]C)([CH2]C)[O]S(=O)(=O)CC
active: [6]; [18] 85% | [6]; at 50.0 µM 77% | [11]; [18] 72% | [12]; at 100.0 µM 77% | [15]; [18] 87%
inactive: [1]; at 1.2 µM -49% | [1]; at 3.7 µM -43% | [1]; at 11.0 µM -29% | [1]; at 33.0 µM -15% | [1]; at 100.0 µM 50% | [2]; at 1.2 µM -47% | [2]; at 3.7 µM -43% | [2]; at 11.0 µM -39% | [2]; at 33.0 µM -25% | [2]; at 100.0 µM 61% | [3]; at 1.2 µM -47% | [3]; at 3.7 µM -43% | [3]; at 11.0 µM -51% | [3]; at 33.0 µM -33% | [3]; at 100.0 µM -35% | [4]; at 1.2 µM -3% | [4]; at 3.7 µM -1% | [4]; at 11.0 µM 1% | [4]; at 33.0 µM 18% | [4]; at 100.0 µM 61% | [5]; at 1.2 µM -4% | [5]; at 3.7 µM -19% | [5]; [17] 21% | [5]; at 11.0 µM 2% | [5]; at 33.0 µM -14% | [5]; [18] 68% | [5]; at 50.0 µM 48.5% | [5]; at 100.0 µM 56% | [6]; at 1.2 µM -5% | [6]; at 3.7 µM 3% | [6]; [17] 6% | [6]; at 11.0 µM 3% | [6]; at 33.0 µM 23% | [6]; at 100.0 µM 69% | [7]; at 1.2 µM -2% | [7]; at 3.7 µM 4% | [7]; at 11.0 µM 4% | [7]; at 33.0 µM 10% | [7]; at 100.0 µM 34% | [8]; [17] 15% | [8]; [18] 69% | [8]; at 50.0 µM 42.2% | [9]; at 1.2 µM -18% | [9]; at 3.7 µM -45% | [9]; at 11.0 µM -33% | [9]; at 33.0 µM -35% | [9]; at 100.0 µM 54% | [10]; [17] 2% | [10]; [18] 32% | [10]; at 50.0 µM 67% | [11]; at 1.2 µM -5% | [11]; at 3.7 µM -9% | [11]; [17] 1% | [11]; at 11.0 µM -8% | [11]; at 33.0 µM -1% | [11]; at 50.0 µM 55.7% | [11]; at 100.0 µM 55% | [12]; at 1.2 µM -32% | [12]; at 3.7 µM -21% | [12]; at 11.0 µM -26% | [12]; at 33.0 µM -4% | [13]; at 1.2 µM 1% | [13]; at 3.7 µM 5% | [13]; at 11.0 µM 16% | [13]; at 33.0 µM 28% | [13]; at 100.0 µM 52% | [14]; at 1.2 µM -4% | [14]; at 3.7 µM -9% | [14]; at 11.0 µM -3% | [14]; at 33.0 µM 7% | [14]; at 100.0 µM 51% | [15]; [17] 44% | [15]; at 50.0 µM 59.6% | [16]; at 1.2 µM -29% | [16]; at 3.7 µM -25% | [16]; at 11.0 µM -17% | [16]; at 33.0 µM -16% | [16]; at 100.0 µM 52%
